# Reference: PubChem BioAssay (NCATS)
# Unmarked numbers belong to inactive results. Results filed as inconclusive are left out. Entries that show only a call come without a potency. Active and inactive are the calls of the source. Unless noted, calls come from the whole dose curve; as a rule, active = well fitted curve in the direction sought with a large enough effect; inconclusive = small, poorly fitted or top-dose-only effect, or another doubt; inactive = no such curve, though single readings can be large; an effect the other way counts as inactive or inconclusive.
# Legend:
# [1] = target: D(1A) dopamine receptor (Homo sapiens) (UniProt P21728); test: HTS Assay for Allosteric Agonists of the Human D1 Dopamine Receptor: Primary Screen for Antagonists (AID 488983);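 note: calcium flux response to an EC80 dopamine challenge measured with no-wash dye; nearly all actives have a fitted effect of over 65% in size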
# Summary of the method: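 Tetracycline-induced HEK293 T-REx cells expressing force-coupled D1 were plated overnight at 30 C, dye-loaded for calcium, and read kinetically. Compounds were pinned in, then an EC80 dopamine challenge followed after 180 s to reveal antagonism.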
# [2] = Validation screen for small molecules that induce genotoxicity in human embryonic kidney (HEK293T) cells expressing luciferase-tagged ELG1 (AID 493106)
# Summary of the method: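 HEK293T cells expressing luciferase-tagged ELG1 were exposed to compound or DMSO vehicle for 16 hr at 37 °C, 5% CO2. Genotoxic stress raises ELG1 levels, so increased luciferase signal after ONE-Glo addition and 30 min at room temperature marks hits.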
# [3] = target: Thyrotropin-releasing hormone receptor (Homo sapiens) (UniProt P34981); test: qHTS for Small Molecule Agonists and Allosteric Enhancers of Human TRH Receptor: Validation Screen for Agonists (AID 493127;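 active = calcium activation more than 3 SD above the typical response in the agonist read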;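 note: intracellular calcium rise by fluo-8 fluorescence before TRH EC20 addition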); details: TRH receptor agonist cell assay; at 2 µM; active compounds read high
# Thyrotropin-releasing hormone receptor (Homo sapiens), sequence (P34981 whole entry, looked up): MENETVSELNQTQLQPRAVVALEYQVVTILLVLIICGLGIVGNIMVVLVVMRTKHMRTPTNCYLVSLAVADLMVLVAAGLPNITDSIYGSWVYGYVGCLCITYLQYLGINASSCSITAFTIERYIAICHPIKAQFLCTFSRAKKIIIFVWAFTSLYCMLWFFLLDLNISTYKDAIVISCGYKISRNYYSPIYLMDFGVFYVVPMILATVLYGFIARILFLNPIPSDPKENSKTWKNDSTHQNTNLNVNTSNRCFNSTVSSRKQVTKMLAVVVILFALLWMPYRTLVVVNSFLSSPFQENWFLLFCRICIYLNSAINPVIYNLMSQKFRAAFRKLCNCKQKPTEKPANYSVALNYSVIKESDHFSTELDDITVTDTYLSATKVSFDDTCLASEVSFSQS
# Summary of the method: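 TRHR-expressing cells were plated overnight in serum-containing medium, then loaded with fluo-8 calcium dye at room temperature for 30 min–1.5 h. After a 10 s baseline, compound was pin-transferred and calcium fluorescence (ex 480/em 530) read kinetically for agonist response.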
# [4] = Validation screen for small molecules that induce DNA re-replication in SW480 colon adenocarcinoma cells (AID 504364)
# Summary of the method: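 SW480 cells seeded at 250 per well were exposed to compound or DMSO for 48 hr at 37 C, 5% CO2, then stained with Hoechst for 40 min. DNA content per nucleus was imaged (405 nm ex, 500-530 nm em).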
# [5] = target: Peptidyl-prolyl cis-trans isomerase NIMA-interacting 1 (Homo sapiens) (UniProt Q13526); test: qHTS Validation Assay to Find Inhibitors of Pin1 (AID 504536; active = well fitted inhibition curve with a large enough effect in the polarisation, with a control signal flat, not every such curve was filed as active; the % refers to the polarisation; note: potency is the fitted concentration of half-maximal effect)
# Peptidyl-prolyl cis-trans isomerase NIMA-interacting 1 (Homo sapiens), sequence (Q13526 whole entry, looked up): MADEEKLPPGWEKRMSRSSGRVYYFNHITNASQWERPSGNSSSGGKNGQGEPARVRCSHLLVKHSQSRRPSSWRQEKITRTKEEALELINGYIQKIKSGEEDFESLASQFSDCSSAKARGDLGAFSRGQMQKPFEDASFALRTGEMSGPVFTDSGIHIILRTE
# Summary of the method: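 Fluorescence polarization competition: compounds (titration) displace HiFluor-488-labeled Pin1-1b peptide from Pin1 (0.3 uM final) in pH 7.5 HEPES buffer with DTT, 10 min at room temperature; %Activity normalized to no-enzyme wells, curves fitted.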
# [6] = target: Phosphoglycerate kinase, glycosomal (Trypanosoma brucei brucei) (UniProt P07378); test: qHTS Validation Assay to Find Inhibitors of Phosphoglycerate Kinase (AID 504547); note: potency is the fitted concentration of half-maximal effect
# Summary of the method: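 Substrate/PGK mix plus compound; reaction started with GAPDH (100nM final) to form 1,3-BPG; 60 min RT; Kinase-Glo Plus 10 min; luminescence. TEA 100mM pH 7.6, MgCl2 5mM, Tween-20 0.01%.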
# [7] = target: Ubiquitin carboxyl-terminal hydrolase 1 (Homo sapiens) (UniProt O94782); test: Inhibitors of USP1/UAF1: Pilot qHTS (AID 504865); note: potency is the fitted concentration of half-maximal effect; nearly all actives have a fitted effect of over 35% in size
# Ubiquitin carboxyl-terminal hydrolase 1 (Homo sapiens), sequence (O94782 whole entry, looked up): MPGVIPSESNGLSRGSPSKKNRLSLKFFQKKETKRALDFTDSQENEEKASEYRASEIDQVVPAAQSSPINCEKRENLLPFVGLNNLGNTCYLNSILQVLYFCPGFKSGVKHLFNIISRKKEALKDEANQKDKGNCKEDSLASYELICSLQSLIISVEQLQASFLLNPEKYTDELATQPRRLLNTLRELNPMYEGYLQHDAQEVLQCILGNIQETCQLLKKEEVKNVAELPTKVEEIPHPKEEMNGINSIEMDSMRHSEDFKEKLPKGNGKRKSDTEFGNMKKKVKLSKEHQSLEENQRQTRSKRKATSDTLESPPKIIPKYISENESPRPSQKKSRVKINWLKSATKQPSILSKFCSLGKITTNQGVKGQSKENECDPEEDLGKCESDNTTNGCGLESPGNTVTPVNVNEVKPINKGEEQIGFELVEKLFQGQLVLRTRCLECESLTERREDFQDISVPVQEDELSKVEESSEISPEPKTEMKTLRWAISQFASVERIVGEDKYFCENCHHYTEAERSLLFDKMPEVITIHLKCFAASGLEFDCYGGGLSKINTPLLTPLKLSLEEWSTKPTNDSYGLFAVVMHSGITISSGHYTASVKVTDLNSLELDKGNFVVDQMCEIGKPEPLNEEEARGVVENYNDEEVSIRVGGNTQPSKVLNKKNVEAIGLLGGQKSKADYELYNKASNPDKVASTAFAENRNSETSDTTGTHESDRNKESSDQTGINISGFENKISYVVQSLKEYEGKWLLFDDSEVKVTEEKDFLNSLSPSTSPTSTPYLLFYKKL
# Summary of the method: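 Enzyme-free wells gave the negative control, while test wells held 1nM USP1/UAF1 preincubated with compound for 15 min at room temperature. Ub-Rho at 150nM final started the reaction, and fluorescence at 480/540 nm was recorded kinetically.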
# [8] = target: Voltage-gated inwardly rectifying potassium channel KCNH2 (Homo sapiens) (UniProt Q12809); test: qHTS Assay for Small Molecule Inhibitors of the Human hERG Channel Activity (AID 588834);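 note: top concentration of the series differs between compounds; lower thallium flux fluorescence means stronger hERG block; nearly all actives have a fitted effect of over 50% in size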
# Voltage-gated inwardly rectifying potassium channel KCNH2 (Homo sapiens), sequence (Q12809 whole entry, looked up): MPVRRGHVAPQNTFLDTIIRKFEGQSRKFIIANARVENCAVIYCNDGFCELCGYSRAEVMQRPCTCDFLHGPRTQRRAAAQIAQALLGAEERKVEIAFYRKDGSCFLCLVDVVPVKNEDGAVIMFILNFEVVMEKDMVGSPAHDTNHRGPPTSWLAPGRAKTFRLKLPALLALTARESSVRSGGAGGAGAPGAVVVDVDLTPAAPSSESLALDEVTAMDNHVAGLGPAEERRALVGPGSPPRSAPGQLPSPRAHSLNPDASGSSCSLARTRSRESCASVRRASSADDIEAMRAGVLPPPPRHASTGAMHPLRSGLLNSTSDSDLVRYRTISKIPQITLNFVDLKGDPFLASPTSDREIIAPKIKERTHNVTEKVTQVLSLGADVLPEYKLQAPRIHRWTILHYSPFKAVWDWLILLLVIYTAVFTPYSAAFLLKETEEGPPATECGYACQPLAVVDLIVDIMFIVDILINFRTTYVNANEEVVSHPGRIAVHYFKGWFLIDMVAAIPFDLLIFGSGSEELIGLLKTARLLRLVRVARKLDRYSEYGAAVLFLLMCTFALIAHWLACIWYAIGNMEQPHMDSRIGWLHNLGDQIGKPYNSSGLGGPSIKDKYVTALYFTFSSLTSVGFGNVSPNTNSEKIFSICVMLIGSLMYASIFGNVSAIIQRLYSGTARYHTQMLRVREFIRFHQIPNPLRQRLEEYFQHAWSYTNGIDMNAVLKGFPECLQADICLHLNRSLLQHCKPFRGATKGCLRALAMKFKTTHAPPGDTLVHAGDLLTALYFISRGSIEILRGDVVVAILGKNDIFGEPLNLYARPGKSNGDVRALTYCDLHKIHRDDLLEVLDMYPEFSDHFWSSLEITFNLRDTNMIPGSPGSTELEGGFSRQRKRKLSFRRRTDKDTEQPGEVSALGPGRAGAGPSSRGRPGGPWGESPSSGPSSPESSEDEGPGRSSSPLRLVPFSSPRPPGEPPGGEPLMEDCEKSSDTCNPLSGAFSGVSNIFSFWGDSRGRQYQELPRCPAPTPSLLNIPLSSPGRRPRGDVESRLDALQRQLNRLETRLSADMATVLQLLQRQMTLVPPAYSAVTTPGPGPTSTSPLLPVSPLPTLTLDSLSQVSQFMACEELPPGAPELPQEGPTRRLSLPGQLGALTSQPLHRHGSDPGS
# Summary of the method: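 Blockade is seen as reduced FluxOR thallium-flux fluorescence in U2OS cells expressing hERG from a BacMam construct, in Opti-MEM with 2% FCS. Concentration-response data fitted to the Hill equation for AC50.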
# [9] = target: Glucagon-like peptide 1 receptor (Homo sapiens) (UniProt P43220); test: qHTS of GLP-1 Receptor Agonists: LOPAC Validation (AID 624148);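 note: higher luminescence signal means agonism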
# Summary of the method: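 HEK293 cells stably co-expressing a cAMP-responsive luciferase reporter and a hypersensitive GLP-1R were plated 12 h at 37 °C and exposed to compounds for 4-6 hr at 37 °C, 5% CO2. Luminescence was read 12 min after adding detection reagent.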
# [10] = qHTS of Nrf2 Activators: LOPAC Validation (AID 624149)
# Summary of the method: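 AREc32 cells carrying an ARE-driven firefly luciferase were grown overnight in OPTI-MEM with 5% FBS, then exposed to compounds for 24 hr at 37 deg C. Luciferase signal was read after 30 min with Steady-Glo at RT.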
# [11] = HTS Assay for Allosteric Antagonists of the Human D2 Dopamine Receptor: Hit Validation in HTRF (AID 624455);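 note: stable D1 dopamine receptor cell line scored for blocking the D1 response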
# Summary of the method: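 Hits were examined in an HTRF assay using cells stably expressing the D1 dopamine receptor, scoring inhibition of the D1-mediated response. The preceding primary screen tracked calcium flux after an EC80 dopamine addition in force-coupled, inducible Hek293 Trex D2 cells.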
# [12] = target: Arylsulfatase A (Homo sapiens) (UniProt P15289); test: qHTS screen for enhancers of Arylsulfatase A (ASA1): LOPAC Validation Assay (AID 720538); note: potency is the fitted concentration of half-maximal effect
# Arylsulfatase A (Homo sapiens), sequence (P15289 whole entry, looked up): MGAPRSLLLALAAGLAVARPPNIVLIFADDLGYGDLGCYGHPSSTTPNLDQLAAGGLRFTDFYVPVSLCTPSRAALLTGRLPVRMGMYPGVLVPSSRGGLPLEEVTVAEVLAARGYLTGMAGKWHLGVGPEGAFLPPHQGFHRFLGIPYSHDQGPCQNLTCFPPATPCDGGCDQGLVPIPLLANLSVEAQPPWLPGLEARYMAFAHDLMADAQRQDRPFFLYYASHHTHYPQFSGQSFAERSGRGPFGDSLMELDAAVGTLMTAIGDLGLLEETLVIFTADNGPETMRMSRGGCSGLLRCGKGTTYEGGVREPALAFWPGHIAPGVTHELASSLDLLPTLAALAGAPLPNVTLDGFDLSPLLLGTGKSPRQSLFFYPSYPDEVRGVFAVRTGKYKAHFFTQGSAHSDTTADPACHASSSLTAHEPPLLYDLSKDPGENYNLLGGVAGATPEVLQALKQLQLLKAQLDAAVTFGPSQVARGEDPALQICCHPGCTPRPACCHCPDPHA
# Summary of the method: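 Cell-based enhancement test: residual ASA activity in SV40-transformed I179S patient fibroblasts is measured by pNCS turnover (0.5mM final, 14h, room temperature) following 48h compound incubation; higher fluorescence indicates activation.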
# [13] = qHTS for compounds that reverse cellular toxicity of Amyloid beta (A-beta) peptide in yeast: LOPAC Validation Assay (AID 720559)
# Summary of the method: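 Here, A-beta-toxic yeast grow with test compounds at 30 C for 48 hr before optical density at 600 nm is recorded; data are normalized against DMSO and the FeCl3-clioquinol control.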
# [14] = qHTS for Activators of Parkin Expression: LOPAC Validation Assay (NLuc Reporter) (AID 720572)
# Summary of the method: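 Neuronal line stably carrying a FLuc/NLuc coincidence reporter under the Parkin promoter, seeded 24 h, then dosed in 7-point series for 24 h at 37 C. NLuc luminescence read after FLuc; normalized to DMSO and positive control (100%).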
# [15] = qHTS for Activators of Parkin Expression: LOPAC Validation Assay (FLuc Reporter) (AID 720573)
# Summary of the method: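 Readout is FLuc luminescence from neuronal reporter cells (Parkin promoter, FLuc plus NLuc) after 24 h compound exposure in dose response. Values normalized to neutral DMSO and positive-control compounds.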
# [16] = target: Hexokinase-4 (Homo sapiens) + Glucokinase regulatory protein (Homo sapiens) (UniProt P35557+Q14397); test: qHTS assay for inhibitors of recombinant human GCK-GKRP interaction: ADP-Glo assay (AID 743206)
# Hexokinase-4 (Homo sapiens) + Glucokinase regulatory protein (Homo sapiens), sequence (P35557 whole entry, looked up): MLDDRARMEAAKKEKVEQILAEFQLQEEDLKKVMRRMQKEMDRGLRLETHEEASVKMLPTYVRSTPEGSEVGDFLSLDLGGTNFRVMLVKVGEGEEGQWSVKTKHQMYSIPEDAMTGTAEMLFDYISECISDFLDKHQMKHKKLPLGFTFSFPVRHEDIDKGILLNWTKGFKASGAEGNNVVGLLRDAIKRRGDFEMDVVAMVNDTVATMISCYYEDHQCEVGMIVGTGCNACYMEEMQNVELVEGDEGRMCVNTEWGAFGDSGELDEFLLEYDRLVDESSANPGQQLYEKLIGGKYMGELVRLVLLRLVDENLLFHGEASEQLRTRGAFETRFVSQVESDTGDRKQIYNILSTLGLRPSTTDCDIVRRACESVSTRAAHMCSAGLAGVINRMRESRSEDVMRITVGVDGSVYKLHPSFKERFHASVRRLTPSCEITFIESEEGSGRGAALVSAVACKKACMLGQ
# Hexokinase-4 (Homo sapiens) + Glucokinase regulatory protein (Homo sapiens), sequence (Q14397 whole entry, looked up): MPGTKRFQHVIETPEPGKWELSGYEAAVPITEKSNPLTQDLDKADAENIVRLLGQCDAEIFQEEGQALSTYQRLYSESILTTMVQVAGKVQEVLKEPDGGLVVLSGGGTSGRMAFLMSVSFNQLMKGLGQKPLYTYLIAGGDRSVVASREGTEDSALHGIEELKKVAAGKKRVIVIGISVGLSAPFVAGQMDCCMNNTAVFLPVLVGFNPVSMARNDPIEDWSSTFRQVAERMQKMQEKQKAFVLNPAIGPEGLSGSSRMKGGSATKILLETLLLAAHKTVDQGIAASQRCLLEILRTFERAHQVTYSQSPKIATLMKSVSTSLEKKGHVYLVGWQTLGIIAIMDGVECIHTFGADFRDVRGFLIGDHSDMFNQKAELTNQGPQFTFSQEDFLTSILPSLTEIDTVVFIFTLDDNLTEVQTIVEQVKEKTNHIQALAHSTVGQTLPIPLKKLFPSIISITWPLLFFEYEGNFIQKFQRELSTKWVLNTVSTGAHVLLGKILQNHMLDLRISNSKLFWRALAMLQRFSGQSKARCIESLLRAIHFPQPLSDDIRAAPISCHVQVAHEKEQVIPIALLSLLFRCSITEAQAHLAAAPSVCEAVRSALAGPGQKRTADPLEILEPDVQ
# Summary of the method: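 GST-GCK and FLAG-GKRP (15 nM each in the dispensed mix, with 2 uM S6P) react with 0.4 mM ATP and 5 mM glucose (final) in Hepes pH 7.6 for 60 min at room temperature. ADP is measured by ADP-Glo luminescence.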
# [17] = qHTS Assay for Identifying Gametocytocidal Compounds (AID 743244);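 note: actives lower the fluorescent signal which means gametocytes are killed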; details: P. falciparum 3D7 stage III-V gametocytes, alamarBlue, 72 h; max response: active compounds read low
# Summary of the method: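 Using 20,000 stage III–V 3D7 gametocytes per well, compounds were incubated 72 h under 37 °C/5% CO2. Viability was then assessed by 24 h alamarBlue reduction, measured fluorometrically at 525/598 nm.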
# [18] = Natriuretic polypeptide receptor (hNpr1) antagonism - Pilot counterscreen GloSensor control cell line (AID 1347045; calls by dose curve; note: potency is the fitted concentration of half-maximal effect)
# Summary of the method: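 HEK293 cells carrying the GloSensor cGMP sensor (GIP/pGS-40F) were loaded with 2% GloSensor reagent for 2 h, exposed to compounds for 30 min, and then stimulated with 50 uM sodium nitroprusside for 20 min at room temperature.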
# [19] = NS1 protein of Zika virus - qHTS assay to identify small molecule inhibitors in human HEK 293 cells (AID 1347053); note: series mostly up to about 46 µM; nearly all actives have a fitted effect of over 55% in size
# Summary of the method: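 Following 20 h seeding, HEK 293 cells took compound, then 1 h later ZIKV MR766 (MOI = 0.5). Incubation ran 24 h at 37 C before TR-FRET detection of NS1; a drop in signal indicates inhibition.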
# [20] = target: T1, Tyrosine-protein phosphatase non-receptor type substrate 1 (Homo sapiens) + Leukocyte surface antigen CD47 (Homo sapiens) (UniProt P78324+Q08722); test: CD47-SIRPalpha protein protein interaction - LANCE assay qHTS validation (AID 1347057; active = well fitted curve in the direction sought with a large enough effect in the signal ratio, with a control signal flat, not every such curve was filed as active; the % refers to the signal ratio; note: series mostly up to about 38 µM)
# T1 sequence (P78324 whole entry, looked up): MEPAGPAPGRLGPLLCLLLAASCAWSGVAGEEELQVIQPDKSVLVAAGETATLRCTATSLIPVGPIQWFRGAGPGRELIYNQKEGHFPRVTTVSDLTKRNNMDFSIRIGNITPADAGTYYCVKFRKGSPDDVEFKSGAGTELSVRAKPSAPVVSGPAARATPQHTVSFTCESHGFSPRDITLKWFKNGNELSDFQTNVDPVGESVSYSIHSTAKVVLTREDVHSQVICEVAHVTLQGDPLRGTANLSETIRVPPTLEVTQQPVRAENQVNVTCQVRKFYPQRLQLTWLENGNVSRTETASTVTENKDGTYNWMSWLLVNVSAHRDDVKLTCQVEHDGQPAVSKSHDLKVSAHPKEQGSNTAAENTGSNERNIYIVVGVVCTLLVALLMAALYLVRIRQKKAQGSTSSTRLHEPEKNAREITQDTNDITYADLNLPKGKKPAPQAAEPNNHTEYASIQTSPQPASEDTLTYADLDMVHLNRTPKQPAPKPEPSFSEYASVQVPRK
# T1 sequence (Q08722 whole entry, looked up): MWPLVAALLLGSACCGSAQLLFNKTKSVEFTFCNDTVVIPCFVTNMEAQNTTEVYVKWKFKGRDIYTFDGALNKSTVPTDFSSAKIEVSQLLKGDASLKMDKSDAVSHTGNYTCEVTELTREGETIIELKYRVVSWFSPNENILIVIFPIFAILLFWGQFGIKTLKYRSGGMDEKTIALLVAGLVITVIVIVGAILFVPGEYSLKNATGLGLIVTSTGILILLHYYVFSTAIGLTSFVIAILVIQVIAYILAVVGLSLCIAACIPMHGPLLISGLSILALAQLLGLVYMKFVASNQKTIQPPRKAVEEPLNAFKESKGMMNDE
# Summary of the method: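 First, His-tagged CD47 and Eu-labelled anti-His antibody met the compound for 30 min; next, site-specifically biotinylated SIRPalpha was added for 30 min; finally streptavidin-APC was added before reading the TR-FRET ratio.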
# [21] = target: T1, Tyrosine-protein phosphatase non-receptor type substrate 1 (Homo sapiens) + Leukocyte surface antigen CD47 (Homo sapiens); test: CD47-SIRPalpha protein protein interaction - Alpha assay qHTS validation (AID 1347059);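 note: bead proximity luminescence from CD47 binding SIRPalpha after compound preincubation with SIRPalpha; potency is the fitted concentration of half-maximal effect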
# Summary of the method: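 Soluble extracellular domains: Avi-tag biotinylated SIRPalpha (25 nM) preincubated 30 min RT with compound, then 6His-CD47 (12.5 nM) 30 min; Ni-NTA acceptor and streptavidin donor beads (10 ug/mL) 30 min, AlphaScreen read. PBS pH 7.4, 0.05% IGEPAL.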
compound,measurement,setting,value
Nc1c(S(=O)(=O)O)cc(Nc2ccc(Nc3nc(Cl)nc(Nc4ccc(S(=O)(=O)O)cc4)n3)c(S(=O)(=O)O)c2)c2c1C(=O)c1ccccc1C2=O,outcome,[1],inactive
same,Potency,[2],inactive
same,activation,[3],1.5%
same,outcome,[4],inactive
same,Potency,[5],2.39 µM (active)
same,Potency,[6],5.36 µM (active)
same,Potency,[7],6.31 µM (active)
same,Potency,[8],inactive
same,outcome,[9],inactive
same,outcome,[10],inactive
same,outcome,[11],inactive
same,Potency,[12],26.9 µM (active)
same,outcome,[13],inactive
same,outcome,[14],inactive
same,Potency,[15],inactive
same,outcome,[16],inactive
same,max response,[17],27.3%
same,Potency,[18],9.27 µM (active)
same,outcome,[19],inactive
same,outcome,[20],inactive
same,Potency,[21],11.7 µM (active)
